Results reported in the supplement of paper PMC6992640.

Tests used:
HCI01 = cells of a triple-negative basal-like breast cancer xenograft; assay: cell viability of combination (% of vehicle); higher = less cytotoxic; settings: 1 µM; 72 h; partner dose: 10 nM
Experimental: (§1)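 PDX cells were treated for 72 h with each drug at 1 µM plus afatinib (10 nM; 1 µM for WHIM30). Luciferase viability is expressed as percent of vehicle.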

WHIM2 = cells of a triple-negative basal-like breast cancer xenograft; assay: as above; settings: 1 µM; 72 h; partner dose: 10 nM
Experimental: as §1

Structure (SMILES)	cell viability of combination (HCI01)	cell viability of combination (WHIM2)
CCCCc1oc2ccc(NS(C)(=O)=O)cc2c1C(=O)c1ccc(OCCCN(CCCC)CCCC)cc1.Cl [Dronedarone HCl] + CN(C)C/C=C/C(=O)Nc1cc2c(Nc3ccc(F)c(Cl)c3)ncnc2cc1O[C@H]1CCOC1 [Afatinib]	54.4	52.5
O=C1C=CC=CC1=C1NC(=C2C=CC=CC2=O)N(c2ccc(C(=O)O)cc2)N1 [Deferasirox] + CN(C)C/C=C/C(=O)Nc1cc2c(Nc3ccc(F)c(Cl)c3)ncnc2cc1O[C@H]1CCOC1 [Afatinib]	43.2	42.2
N.N.O=C([O-])C1(C(=O)[O-])CCC1.[Pt+2] [Carboplatin] + CN(C)C/C=C/C(=O)Nc1cc2c(Nc3ccc(F)c(Cl)c3)ncnc2cc1O[C@H]1CCOC1 [Afatinib]	60.1	53.1
C=C1C(=CC=C2CCCC3(C)C2CCC3C(C)CCCC(C)(C)O)CC(O)CC1O (stereo unspecified) [Calcitriol] + CN(C)C/C=C/C(=O)Nc1cc2c(Nc3ccc(F)c(Cl)c3)ncnc2cc1O[C@H]1CCOC1 [Afatinib]	42.1	31.2
CNC(=O)c1cc(Oc2ccc(NC(=O)Nc3ccc(Cl)c(C(F)(F)F)c3)c(F)c2)ccn1 [Regorafenib] + CN(C)C/C=C/C(=O)Nc1cc2c(Nc3ccc(F)c(Cl)c3)ncnc2cc1O[C@H]1CCOC1 [Afatinib]	46.8	44.2
CC(O)C(=O)O.CC(O)C(=O)O.CN1CCN(c2ccc3c(c2)NC(=C2C(=O)N=c4cccc(F)c4=C2N)N3)CC1 [Dovitinib Dilactic acid] + CN(C)C/C=C/C(=O)Nc1cc2c(Nc3ccc(F)c(Cl)c3)ncnc2cc1O[C@H]1CCOC1 [Afatinib]	42.3	30.4
CC(O)C(=O)O.CCOc1ccc2nc3cc(N)ccc3c(N)c2c1.O [Ethacridine lactate monohydrate] + CN(C)C/C=C/C(=O)Nc1cc2c(Nc3ccc(F)c(Cl)c3)ncnc2cc1O[C@H]1CCOC1 [Afatinib]	52.5	31.1
CNC(=O)c1cc(Oc2ccc(NC(=O)Nc3ccc(Cl)c(C(F)(F)F)c3)cc2)ccn1 [Sorafenib] + CN(C)C/C=C/C(=O)Nc1cc2c(Nc3ccc(F)c(Cl)c3)ncnc2cc1O[C@H]1CCOC1 [Afatinib]	49.6	48.5
Cl.Clc1ccccc1CN1CCc2sccc2C1 [Ticlopidine HCl] + CN(C)C/C=C/C(=O)Nc1cc2c(Nc3ccc(F)c(Cl)c3)ncnc2cc1O[C@H]1CCOC1 [Afatinib]	57.8	47.9
CC[C@@H]1/C=C(\C)C[C@H](C)C[C@H](OC)[C@H]2O[C@@](O)(C(=O)C(=O)N3CCCC[C@H]3C(=O)O[C@H](/C(C)=C/[C@@H]3CC[C@H](Cl)[C@H](OC)C3)[C@H](C)[C@@H](O)CC1=O)[C@H](C)C[C@@H]2OC [Pimecrolimus] + CN(C)C/C=C/C(=O)Nc1cc2c(Nc3ccc(F)c(Cl)c3)ncnc2cc1O[C@H]1CCOC1 [Afatinib]	51.2	42.6
CCN(CC)CCNC(=O)c1c(C)[nH]c(C=C2C(=O)Nc3ccc(F)cc32)c1C [Sunitinib] + CN(C)C/C=C/C(=O)Nc1cc2c(Nc3ccc(F)c(Cl)c3)ncnc2cc1O[C@H]1CCOC1 [Afatinib]	38.8	25.7
C=C(c1ccc(C(=O)O)cc1)c1cc2c(cc1C)C(C)(C)CCC2(C)C [Bexarotene] + CN(C)C/C=C/C(=O)Nc1cc2c(Nc3ccc(F)c(Cl)c3)ncnc2cc1O[C@H]1CCOC1 [Afatinib]	51.8	35.7
CNCCC(Oc1cccc2ccccc12)c1cccs1.Cl (stereo unspecified) [Duloxetine HCl] + CN(C)C/C=C/C(=O)Nc1cc2c(Nc3ccc(F)c(Cl)c3)ncnc2cc1O[C@H]1CCOC1 [Afatinib]	45.3	41.1
COc1ccc2cc1Oc1ccc(cc1)CC1c3c(cc4c(c3Oc3cc5c(cc3OC)CCN(C)C5C2)OCO4)CCN1C (stereo unspecified) [Cepharanthine] + CN(C)C/C=C/C(=O)Nc1cc2c(Nc3ccc(F)c(Cl)c3)ncnc2cc1O[C@H]1CCOC1 [Afatinib]	48.5	38.1
C=CC(=O)N1CCC(Oc2cc3c(Nc4ccc(Cl)c(Cl)c4F)ncnc3cc2OC)CC1 [Poziotinib] + CN(C)C/C=C/C(=O)Nc1cc2c(Nc3ccc(F)c(Cl)c3)ncnc2cc1O[C@H]1CCOC1 [Afatinib]	42.9	22.2
CC[C@@]1(O)C(=O)OCc2c1cc1n(c2=O)Cc2cc3c(CN(C)C)c(O)ccc3nc2-1 [Topotecan] + CN(C)C/C=C/C(=O)Nc1cc2c(Nc3ccc(F)c(Cl)c3)ncnc2cc1O[C@H]1CCOC1 [Afatinib]	40.1	31.4
CN(C)c1ccc(O)c2c1CC1CC3C(N(C)C)C(=O)C(C(N)=O)=C(O)C3(O)C(=O)C1=C2O.Cl (stereo unspecified) [Minocycline HCl] + CN(C)C/C=C/C(=O)Nc1cc2c(Nc3ccc(F)c(Cl)c3)ncnc2cc1O[C@H]1CCOC1 [Afatinib]	66.6	49.9
CN1CCN(CCOc2cc(OC3CCOCC3)c3c(Nc4c(Cl)ccc5c4OCO5)ncnc3c2)CC1 [Saracatinib (AZD0530)] + CN(C)C/C=C/C(=O)Nc1cc2c(Nc3ccc(F)c(Cl)c3)ncnc2cc1O[C@H]1CCOC1 [Afatinib]	41.1	24.5
CCCCCCCCCCCCCCCCOP(=O)([O-])OCC[N+](C)(C)C [Miltefosine] + CN(C)C/C=C/C(=O)Nc1cc2c(Nc3ccc(F)c(Cl)c3)ncnc2cc1O[C@H]1CCOC1 [Afatinib]	56.7	49.3
COc1cc2nccc(Oc3ccc(NC(=O)C4(C(=O)Nc5ccc(F)cc5)CC4)cc3)c2cc1OC.O=C(O)CC(O)C(=O)O [Cabozantinib malate (XL184)] + CN(C)C/C=C/C(=O)Nc1cc2c(Nc3ccc(F)c(Cl)c3)ncnc2cc1O[C@H]1CCOC1 [Afatinib]	50.8	43.2
CCN(CC)CCNC(=O)c1c(C)[nH]c(C=C2C(=O)Nc3ccc(F)cc32)c1C.O=C(O)CC(O)C(=O)O [Sunitinib malate] + CN(C)C/C=C/C(=O)Nc1cc2c(Nc3ccc(F)c(Cl)c3)ncnc2cc1O[C@H]1CCOC1 [Afatinib]	42	44.2
CC1(C)Cc2c(-c3ccccc3)c(-c3ccc(Cl)cc3)c(CC(=O)O)n2C1 [Licofelone] + CN(C)C/C=C/C(=O)Nc1cc2c(Nc3ccc(F)c(Cl)c3)ncnc2cc1O[C@H]1CCOC1 [Afatinib]	66.1	46.8
Cc1cc(Nc2ncc(Cl)c(Nc3ccccc3S(=O)(=O)C(C)C)n2)c(OC(C)C)cc1C1CCNCC1 + CN(C)C/C=C/C(=O)Nc1cc2c(Nc3ccc(F)c(Cl)c3)ncnc2cc1O[C@H]1CCOC1 [Afatinib]	44.4	36.7
